Values without a mark were called inactive. Results filed as inconclusive are left out. The source made the active and inactive calls. The call rests on the fitted dose curve; in most records, active means well fitted curve in the direction sought with a large enough effect in the repeat runs; inconclusive means weak or mixed curves; inactive means no such curve, though single readings can be large; an effect the other way counts as inactive or inconclusive.
assay: A CellTox Green Cytotoxicity Assay to monitor cytotoxicity in HEK293 cells - 0 hour (AID 1224869); conditions: CellTox Green fluorescence; series mostly up to 76.8 µM; cytotoxicity: at the top concentration
Procedure, shortened: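 Read-out: fluorescence of a cell-impermeant cyanine dye staining DNA of dead cells, proportional to cytotoxicity. HEK293, 600 cells/well with reagent, compound (23 nL DMSO) added after 5 h; reads at 0, 8, 16, 24, 32, 40 h.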
Further: nearly all actives have a fitted effect of over 50% in size.
On the % scale 0 is the no-effect control and ±100 the full control effect.

| SMILES | cytotoxicity | Potency |
| --- | --- | --- |
| Cc1nc(N(C)C)nc(OC(=O)N(C)C)c1C | -5.44% | – |
| FC(Cl)(Cl)C(F)(Cl)Cl | -5.64% | – |
| CC(Oc1cccc(Cl)c1)C(=O)O (configuration not stated) | -5.73% | – |
| CC(Cc1ccccc1)NCc1ccccc1Cl (configuration not stated) | 0.873% [at 35.3 µM] | – |
| CCSCc1ccccc1OC(=O)NC | -6.27% | – |
| CCCSP(=S)(OCC)Oc1ccc(SC)cc1 (configuration not stated) | 1.05% | – |
| C[C@@H]1C[C@@H]([C@H](O)CC2CC(=O)NC(=O)C2)C(=O)[C@@H](C)C1 | – | inactive |
| O=C=NC1CCCCC1 | 3.34% | – |
| CON(C)C(=O)Nc1ccc(Cl)cc1 | -0.0623% | – |
| CCc1ccccc1N | 16.1% | – |
| CCCC[N+]1(C)[C@@H]2CC(OC(=O)[C@H](CO)c3ccccc3)C[C@H]1[C@@H]1O[C@@H]12 (some centres not stated) | 0.839% [at 35.3 µM] | – |
| C[C@H]1O[C@H](OC2[C@@H](O)[C@@H](O)C(O)[C@H](O)[C@H]2O)[C@@H](N)C[C@@H]1N=C(N)C(=O)O (some centres not stated) | -0.886% | – |
| CCOC(=O)c1cncn1C(C)c1ccccc1 (configuration not stated) | 2.68% [at 35.3 µM] | – |
| CCCCCCCCCCCCCCCl | 2.15% | – |
| CC(C)(C)c1ccc(CCOc2ncnc3ccccc23)cc1 | 0.382% | – |
| N#CC(C#N)=C(C#N)C#N | 1.51% | – |
| CCCCCCCCP(=O)(O)O | -1.83% | – |
| CC1(C)CC(=O)CC(C)(C)N1[O] | 1.54% | – |
| CC(C)(C)N(NC(=O)c1ccc(Cl)cc1)C(=O)c1ccccc1 | 0.206% | – |
| O=[N+]([O-])O[C@H]1CO[C@H]2[C@@H]1OC[C@H]2O[N+](=O)[O-] | -3.59% [at 35.3 µM] | – |
| COC(=O)Cc1ccccc1 | -0.002% | – |
| C#C[C@]1(O)CC[C@H]2[C@@H]3CCC4=CC(=O)CCC4=C3C=C[C@@]21CC | -1.63% [at 35.3 µM] | – |
| CC(O)CN1CCN(CC(=O)[O-])CCN(CC(=O)[O-])CCN(CC(=O)[O-])CC1.[Gd+3] (configuration not stated) | -1.75% [at 35.3 µM] | – |
| CCC(C)(C)c1ccc(O)c(C(C)(C)CC)c1 | -0.19% | – |
| O=C(Cc1ccccc1)c1ccccc1 | 1.08% | – |
| CN1CC[C@]23c4c5ccc(O)c4O[C@H]2[C@@H](O)C=C[C@H]3[C@H]1C5 | -8.92% | – |
| ClCc1ccccc1Cl | 4.51% | – |
| CCOc1cccc(C2(N3CCN(c4ccccc4)CC3)CCC(C)CC2)c1 (configuration not stated) | 5.77% | – |

assay: qHTS RealTime-Glo MT Cell Viability Assay in HepG2 cells - 40 hour (AID 1224870); conditions: RealTime-Glo luminescence; series mostly up to 76.8 µM; activity change, negative = cytotoxic: at the top concentration
Procedure, shortened: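 HepG2 cells mixed with RealTime-Glo MT reagents (NanoLuc plus cell-permeant prosubstrate) were seeded at 600 cells/well, incubated 5 h at 37 C/5% CO2, then pinned with compounds in DMSO; nonlytic luminescence tracked viability during 40 h treatment.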

| SMILES | activity change, negative = cytotoxic | Potency |
| --- | --- | --- |
| Cc1nc(N(C)C)nc(OC(=O)N(C)C)c1C | -0.0752% | – |
| FC(Cl)(Cl)C(F)(Cl)Cl | -4.39% | – |
| CC(Oc1cccc(Cl)c1)C(=O)O (configuration not stated) | 0.3% | – |
| CC(Cc1ccccc1)NCc1ccccc1Cl (configuration not stated) | -0.895% [at 35.3 µM] | – |
| CCCCOC(=O)CCC(=O)OCCCC | 0.355% | – |
| CCSCc1ccccc1OC(=O)NC | 3.21% | – |
| CCCSP(=S)(OCC)Oc1ccc(SC)cc1 (configuration not stated) | -5.71% | – |
| C[C@@H]1C[C@@H]([C@H](O)CC2CC(=O)NC(=O)C2)C(=O)[C@@H](C)C1 | – | inactive |
| O=C=NC1CCCCC1 | -8.72% | – |
| C1CS1 | -4.08% | – |
| O=C(N[C@H]1CN2CCC1CC2)c1ccc2c(c1)OCCO2 | 2.17% | – |
| CON(C)C(=O)Nc1ccc(Cl)cc1 | -0.379% | – |
| CCOP(=S)(S)OCC | 0.852% | – |
| CCc1ccccc1N | 0.614% | – |
| CCCC[N+]1(C)[C@@H]2CC(OC(=O)[C@H](CO)c3ccccc3)C[C@H]1[C@@H]1O[C@@H]12 (some centres not stated) | 0.4% [at 35.3 µM] | – |
| COc1cc(CC#N)cc(OC)c1OC | 3.41% [at 35.3 µM] | – |
| C[C@H]1O[C@H](OC2[C@@H](O)[C@@H](O)C(O)[C@H](O)[C@H]2O)[C@@H](N)C[C@@H]1N=C(N)C(=O)O (some centres not stated) | 1.21% | – |
| CCOC(=O)c1cncn1C(C)c1ccccc1 (configuration not stated) | 0.815% [at 35.3 µM] | – |
| CCCCCCCCCCCCCCCl | 0.218% | – |
| CC(C)(C)c1ccc(CCOc2ncnc3ccccc23)cc1 | 1.45% | – |

| SMILES | activity change, negative = cytotoxic | Potency |
| --- | --- | --- |
| N#CC(C#N)=C(C#N)C#N | -12.6% | – |
| CCCCCCCCP(=O)(O)O | 0.432% | – |
| COc1cc(C[C@@H](C)N)c(OC)cc1Br | -3.7% | – |
| CC1(C)CC(=O)CC(C)(C)N1[O] | 3.16% | – |
| CC(C)(C)N(NC(=O)c1ccc(Cl)cc1)C(=O)c1ccccc1 | -1.92% | – |
| O=[N+]([O-])O[C@H]1CO[C@H]2[C@@H]1OC[C@H]2O[N+](=O)[O-] | 1.36% [at 35.3 µM] | – |
| COC(=O)Cc1ccccc1 | 1.45% | – |
| C#C[C@]1(O)CC[C@H]2[C@@H]3CCC4=CC(=O)CCC4=C3C=C[C@@]21CC | -23.3% [at 35.3 µM] | – |
| CC(O)CN1CCN(CC(=O)[O-])CCN(CC(=O)[O-])CCN(CC(=O)[O-])CC1.[Gd+3] (configuration not stated) | -0.832% [at 35.3 µM] | – |
| O=C(N/N=C/c1ccc([N+](=O)[O-])o1)c1cc([N+](=O)[O-])cc([N+](=O)[O-])c1O | -0.814% [at 35.3 µM] | – |
| CCC(C)(C)c1ccc(O)c(C(C)(C)CC)c1 | -11.4% | – |
| O=C(Cc1ccccc1)c1ccccc1 | 2.14% | – |
| O=C(O)C(F)(F)C(F)(F)C(F)(F)C(F)(F)C(F)(F)F | 0.0368% | – |
| CN1CC[C@]23c4c5ccc(O)c4O[C@H]2[C@@H](O)C=C[C@H]3[C@H]1C5 | 1.21% | – |
| ClCc1ccccc1Cl | -2.9% | – |
| CN(C1CCCCC1)C1CCCCC1 | 2.57% | – |
| C=C(Cl)Cl | -0.0765% | – |
| N#CC(C#N)=Cc1ccc(O)c(O)c1 | -7.73% [at 35.3 µM] | – |
| CCOc1cccc(C2(N3CCN(c4ccccc4)CC3)CCC(C)CC2)c1 (configuration not stated) | 5.03% | – |
